# Reference: ChEMBL document CHEMBL3988442, “University of Dundee, Small-Polar-MMV Screening Library” (2021)
# For some assays here: Entries with a potency or affinity are not part of this list.
# Tests used:
# Set-up in all cases: scale not given: direction of the effect not stated beside the values
# [1] = biological target: Protein translocase subunit SecA (Escherichia coli (strain K12)) (UniProt P10408); experiment: Assay to Identify E. coli SecA ATPase Inhibitors; type: functional; conditions: 30 µM
# [2] = biological target: T1, Ubiquitin-activating enzyme e1, putative (Leishmania donovani (strain BPK282A1)) (UniProt E9BSI1); experiment: Leishmania donovani Ubiquitin Activating Enzyme (LdE1); type: functional; conditions: 30 µM
# T1 sequence (whole entry): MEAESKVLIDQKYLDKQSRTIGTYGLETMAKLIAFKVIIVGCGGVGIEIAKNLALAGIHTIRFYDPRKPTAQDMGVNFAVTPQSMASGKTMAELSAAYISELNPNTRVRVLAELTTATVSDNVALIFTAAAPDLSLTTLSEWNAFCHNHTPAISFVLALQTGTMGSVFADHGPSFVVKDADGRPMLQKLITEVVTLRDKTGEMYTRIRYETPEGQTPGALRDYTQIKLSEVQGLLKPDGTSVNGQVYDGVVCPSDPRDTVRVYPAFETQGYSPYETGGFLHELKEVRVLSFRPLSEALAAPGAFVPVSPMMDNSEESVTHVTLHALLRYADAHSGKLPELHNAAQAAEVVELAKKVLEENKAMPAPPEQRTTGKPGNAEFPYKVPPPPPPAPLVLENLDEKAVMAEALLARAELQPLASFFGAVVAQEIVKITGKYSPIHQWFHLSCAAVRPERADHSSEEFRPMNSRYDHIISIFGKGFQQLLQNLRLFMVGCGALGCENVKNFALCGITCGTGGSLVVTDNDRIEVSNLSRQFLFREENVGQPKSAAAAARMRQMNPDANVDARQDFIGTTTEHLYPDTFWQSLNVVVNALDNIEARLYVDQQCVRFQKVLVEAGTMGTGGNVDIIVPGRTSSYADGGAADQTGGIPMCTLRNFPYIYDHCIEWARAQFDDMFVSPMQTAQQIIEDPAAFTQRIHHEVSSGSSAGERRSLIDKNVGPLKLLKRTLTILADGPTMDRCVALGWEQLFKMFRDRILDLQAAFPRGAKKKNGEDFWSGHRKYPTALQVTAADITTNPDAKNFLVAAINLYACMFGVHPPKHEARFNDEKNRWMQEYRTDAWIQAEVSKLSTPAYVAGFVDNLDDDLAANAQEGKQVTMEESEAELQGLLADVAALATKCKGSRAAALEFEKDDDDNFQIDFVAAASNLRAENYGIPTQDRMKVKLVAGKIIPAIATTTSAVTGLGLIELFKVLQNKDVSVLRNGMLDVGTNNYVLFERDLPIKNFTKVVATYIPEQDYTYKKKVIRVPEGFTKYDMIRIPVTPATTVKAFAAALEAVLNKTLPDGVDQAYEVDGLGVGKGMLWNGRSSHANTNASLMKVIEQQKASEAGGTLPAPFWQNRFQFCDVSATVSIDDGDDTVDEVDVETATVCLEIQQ
# [3] = biological target: AMP-activated protein kinase, AMPK (Homo sapiens) (UniProt P54646+O43741+P54619+Q9UGJ0+Q9Y478+Q13131+Q9UGI9); experiment: AMP-dependent Kinase enzyme assay. An in vitro enzyme assay that detects ADP turnover that is directly proportional to AMPK activity. This uses naive AMPK that is activated during the assay with MK-8722; type: functional; conditions: 30 µM
# [4] = biological target: Sialic acid-binding Ig-like lectin 9 (Homo sapiens) (UniProt Q9Y336); experiment: Hs-Siglec9 ALPHAscreen SOP 20170721; conditions: 10 µM
# Trypanosoma cruzi = experiment: Trypanosoma cruzi phosphomannomutase and mannose-1-phosphate guanylyltransferase assay; type: functional; conditions: 10 µM
# [5] = biological target: T2, Arginase-2, mitochondrial (Homo sapiens) (UniProt P78540); experiment: in vitro enzyme assay to detect the production of urea directly proportional to the activity of Arginase II; type: functional; conditions: 33.3 µM; also: in the data most compounds retested in dose-response had high values
# T2 sequence (whole entry): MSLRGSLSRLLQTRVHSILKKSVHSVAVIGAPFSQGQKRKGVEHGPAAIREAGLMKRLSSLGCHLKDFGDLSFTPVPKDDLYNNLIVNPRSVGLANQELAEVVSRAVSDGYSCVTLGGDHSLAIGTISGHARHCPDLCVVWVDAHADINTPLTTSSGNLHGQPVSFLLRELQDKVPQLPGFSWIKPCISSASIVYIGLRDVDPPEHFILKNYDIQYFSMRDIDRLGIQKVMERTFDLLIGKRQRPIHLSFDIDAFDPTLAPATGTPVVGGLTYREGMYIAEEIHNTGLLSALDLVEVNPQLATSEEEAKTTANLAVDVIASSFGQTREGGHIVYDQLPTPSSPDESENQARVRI
# [6] = biological target: T3, Proteasome subunit beta (Trypanosoma cruzi) (UniProt O96673); experiment: Trypanosoma cruzi proteasome chymotrypsin-like activity (TcProtChymo) assay.; also: in the data most compounds retested in dose-response had high values; type: functional; conditions: 9.37 µM
# T3 sequence (whole entry): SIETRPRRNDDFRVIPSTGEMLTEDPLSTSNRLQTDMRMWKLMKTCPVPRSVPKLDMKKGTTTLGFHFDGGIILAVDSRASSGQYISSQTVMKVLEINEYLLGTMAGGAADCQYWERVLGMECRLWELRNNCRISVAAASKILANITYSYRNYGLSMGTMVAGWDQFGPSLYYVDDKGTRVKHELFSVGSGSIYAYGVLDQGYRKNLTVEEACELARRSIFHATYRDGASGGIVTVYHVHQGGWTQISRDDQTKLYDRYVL
# Homo sapiens = species: Homo sapiens; experiment: To identify inhibition of the IFN signalling (Jak-Stat) pathway via expression of an eGFP reporter gene under the control of an IFN-stimulated response element (ISRE) containing MxA promoter.; type: functional; conditions: 30 µM
# [7] = biological target: T4, Tyrosyl-tRNA synthetase, putative (Trypanosoma cruzi (strain CL Brener)) (UniProt Q4DSP6); experiment: Trypanosoma cruzi tyrosyl tRNA synthetase (TcYRS) _High Tyrosine SOP; type: functional; conditions: 30 µM; also: in the data most compounds retested in dose-response had high values
# T4 sequence (whole entry): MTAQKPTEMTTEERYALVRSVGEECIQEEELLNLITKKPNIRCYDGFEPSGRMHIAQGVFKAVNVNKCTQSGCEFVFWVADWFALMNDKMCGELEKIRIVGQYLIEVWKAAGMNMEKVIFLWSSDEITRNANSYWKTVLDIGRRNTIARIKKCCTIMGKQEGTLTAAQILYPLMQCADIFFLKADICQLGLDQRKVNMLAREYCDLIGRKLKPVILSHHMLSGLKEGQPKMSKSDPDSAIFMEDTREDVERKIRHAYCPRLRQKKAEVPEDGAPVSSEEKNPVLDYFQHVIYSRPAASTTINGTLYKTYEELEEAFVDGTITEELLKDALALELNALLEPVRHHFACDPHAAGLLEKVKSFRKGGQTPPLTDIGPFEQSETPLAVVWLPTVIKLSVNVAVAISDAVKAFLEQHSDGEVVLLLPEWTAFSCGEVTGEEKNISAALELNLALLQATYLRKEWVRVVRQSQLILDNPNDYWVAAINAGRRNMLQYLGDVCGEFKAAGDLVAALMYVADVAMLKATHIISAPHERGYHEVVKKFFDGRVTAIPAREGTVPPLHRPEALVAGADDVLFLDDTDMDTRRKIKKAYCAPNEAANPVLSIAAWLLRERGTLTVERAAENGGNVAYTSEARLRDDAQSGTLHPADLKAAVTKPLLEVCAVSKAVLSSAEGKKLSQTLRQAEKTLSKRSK
# [8] = biological target: T4, Tyrosyl-tRNA synthetase, putative (Trypanosoma cruzi (strain CL Brener)); experiment: Trypanosoma cruzi tyrosyl tRNA synthetase (TcYRS) SOP; type: functional; conditions: 30 µM
# [9] = biological target: Chromo domain-containing protein 1 (Saccharomyces cerevisiae (strain ATCC 204508 / S288c) (Baker's yeast)) (UniProt P32657); experiment: ScCHD-1 Enzyme Inhibition Assay; type: functional; conditions: 30 µM; also: in the data most compounds retested in dose-response had high values
# Sequence of Chromo domain-containing protein 1 (Saccharomyces cerevisiae (strain ATCC 204508 / S288c) (Baker's yeast)) (P32657 whole entry, the tested form may be a part): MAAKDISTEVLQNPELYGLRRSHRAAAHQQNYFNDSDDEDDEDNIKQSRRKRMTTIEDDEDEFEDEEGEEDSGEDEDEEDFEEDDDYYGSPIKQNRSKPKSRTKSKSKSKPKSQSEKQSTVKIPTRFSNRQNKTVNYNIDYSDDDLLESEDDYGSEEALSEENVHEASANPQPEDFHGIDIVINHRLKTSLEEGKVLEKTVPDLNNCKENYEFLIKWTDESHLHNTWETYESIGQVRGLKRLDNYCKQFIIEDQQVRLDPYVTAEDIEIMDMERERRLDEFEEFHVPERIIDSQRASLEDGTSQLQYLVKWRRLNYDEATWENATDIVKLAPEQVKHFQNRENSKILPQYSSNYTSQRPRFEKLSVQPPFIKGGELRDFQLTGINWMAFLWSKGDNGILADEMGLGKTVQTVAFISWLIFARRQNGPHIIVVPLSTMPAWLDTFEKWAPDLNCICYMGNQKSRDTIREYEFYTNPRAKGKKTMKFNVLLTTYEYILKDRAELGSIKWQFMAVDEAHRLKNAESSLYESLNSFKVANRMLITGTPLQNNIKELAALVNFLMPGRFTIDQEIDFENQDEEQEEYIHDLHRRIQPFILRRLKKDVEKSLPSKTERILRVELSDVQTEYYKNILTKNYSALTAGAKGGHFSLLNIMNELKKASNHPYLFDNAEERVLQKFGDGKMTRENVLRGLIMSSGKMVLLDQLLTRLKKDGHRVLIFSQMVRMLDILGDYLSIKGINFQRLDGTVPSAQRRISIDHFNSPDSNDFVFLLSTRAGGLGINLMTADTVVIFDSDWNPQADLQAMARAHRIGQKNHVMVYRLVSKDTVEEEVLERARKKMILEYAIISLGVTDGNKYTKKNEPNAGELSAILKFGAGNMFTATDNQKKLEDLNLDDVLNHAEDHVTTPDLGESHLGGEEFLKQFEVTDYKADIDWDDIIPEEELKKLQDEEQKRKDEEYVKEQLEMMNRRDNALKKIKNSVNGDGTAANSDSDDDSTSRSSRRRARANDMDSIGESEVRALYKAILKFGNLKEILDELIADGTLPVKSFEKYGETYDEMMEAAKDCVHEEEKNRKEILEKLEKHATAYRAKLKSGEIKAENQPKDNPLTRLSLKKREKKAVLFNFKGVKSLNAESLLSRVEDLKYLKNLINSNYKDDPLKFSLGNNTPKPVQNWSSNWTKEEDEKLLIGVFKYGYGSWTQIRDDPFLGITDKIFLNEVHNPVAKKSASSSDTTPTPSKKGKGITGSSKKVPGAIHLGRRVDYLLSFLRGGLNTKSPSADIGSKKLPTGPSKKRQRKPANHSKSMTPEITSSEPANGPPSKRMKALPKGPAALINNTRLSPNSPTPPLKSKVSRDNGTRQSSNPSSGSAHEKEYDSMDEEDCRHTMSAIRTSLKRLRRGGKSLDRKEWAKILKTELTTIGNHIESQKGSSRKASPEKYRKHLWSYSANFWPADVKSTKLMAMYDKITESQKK
# Sequence of Protein translocase subunit SecA (Escherichia coli (strain K12)) (P10408 whole entry): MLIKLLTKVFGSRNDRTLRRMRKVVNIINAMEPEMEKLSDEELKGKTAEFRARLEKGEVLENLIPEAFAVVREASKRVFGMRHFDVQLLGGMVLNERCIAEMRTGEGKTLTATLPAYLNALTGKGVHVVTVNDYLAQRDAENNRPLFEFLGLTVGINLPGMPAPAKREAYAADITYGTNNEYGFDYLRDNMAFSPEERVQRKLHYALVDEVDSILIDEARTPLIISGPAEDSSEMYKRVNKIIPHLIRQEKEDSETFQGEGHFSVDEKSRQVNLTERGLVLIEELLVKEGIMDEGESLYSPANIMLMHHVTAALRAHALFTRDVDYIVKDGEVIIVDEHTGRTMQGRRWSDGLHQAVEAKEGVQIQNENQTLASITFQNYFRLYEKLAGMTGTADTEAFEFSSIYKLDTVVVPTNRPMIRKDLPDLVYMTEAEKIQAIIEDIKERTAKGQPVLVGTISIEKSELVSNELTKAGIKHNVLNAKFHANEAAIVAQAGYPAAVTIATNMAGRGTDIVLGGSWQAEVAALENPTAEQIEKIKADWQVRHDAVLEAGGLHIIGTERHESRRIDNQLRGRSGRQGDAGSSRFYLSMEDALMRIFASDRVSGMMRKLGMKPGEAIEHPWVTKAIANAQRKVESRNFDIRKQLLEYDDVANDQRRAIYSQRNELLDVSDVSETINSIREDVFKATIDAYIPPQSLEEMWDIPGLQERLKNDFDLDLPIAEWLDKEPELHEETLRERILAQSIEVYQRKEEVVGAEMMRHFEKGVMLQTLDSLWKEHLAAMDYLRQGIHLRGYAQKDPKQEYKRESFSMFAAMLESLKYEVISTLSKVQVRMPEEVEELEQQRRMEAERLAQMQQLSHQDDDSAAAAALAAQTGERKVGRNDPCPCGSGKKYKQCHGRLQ
# Sequence of Sialic acid-binding Ig-like lectin 9 (Homo sapiens) (Q9Y336 whole entry): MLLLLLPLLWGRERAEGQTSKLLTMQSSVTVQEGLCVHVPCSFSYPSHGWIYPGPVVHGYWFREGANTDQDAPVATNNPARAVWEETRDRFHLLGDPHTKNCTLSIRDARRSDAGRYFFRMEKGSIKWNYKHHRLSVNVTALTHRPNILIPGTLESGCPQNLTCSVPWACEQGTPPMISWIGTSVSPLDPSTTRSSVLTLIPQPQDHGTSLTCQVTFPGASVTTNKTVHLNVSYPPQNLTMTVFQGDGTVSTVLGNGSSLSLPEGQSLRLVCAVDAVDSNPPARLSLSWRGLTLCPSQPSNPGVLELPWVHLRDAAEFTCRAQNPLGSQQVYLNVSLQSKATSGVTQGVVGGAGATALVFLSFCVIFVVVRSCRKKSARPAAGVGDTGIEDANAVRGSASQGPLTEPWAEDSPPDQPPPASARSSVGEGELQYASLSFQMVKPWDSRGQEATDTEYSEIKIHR
Structure (SMILES),Percent Effect [1] [%],Percent Effect [2] [%],Percent Effect [3] [%],Percent Effect [4] [%],Percent Effect (Trypanosoma cruzi) [%],Percent Effect [5] [%],Percent Effect [6] [%],Percent Effect (Homo sapiens) [%],Percent Effect [7] [%],Percent Effect [8] [%],Percent Effect [9] [%]
Cc1occc1C(=O)N1CCC2(CCC2NC(=O)c2ccn(C)c2)CC1 (configuration not stated),-5.67,8.11,3.15,-1.3,4.79,-3.5,12,-2.79,6.49,15.4,3.75
Cc1cnc(C(=O)N2CCc3ncnc(C)c3CC2)cn1,-2.65,0,-0.0548,5.51,-1.39,-2.79,15.8,19.6,2.08,11.1,-2.02
O=C(c1ccc[nH]1)N1C[C@H](OCc2cccnc2)[C@H]2COC[C@H]21,-4.86,0,2.4,-3.13,1.17,-1.25,12.3,-27.9,8.91,-3.66,-5.43
CNC(=O)[C@H]1C[C@@H]2CN(C(=O)Nc3ccc(F)cc3)C[C@H]1O2,-1.87,13,7.85,4.28,1.28,9.68,9.05,18.3,7.41,16.7,-7.08
CC(C)(C)c1nc(CN(Cc2cccs2)C2CCS(=O)(=O)C2)no1 (configuration not stated),-1.36,21.1,-5.34,-2,4.76,1.44,5.67,26.2,6.4,25.9,-8.43
Cn1cc(CN2CCn3cc(CNC(=O)c4cccn4C)nc3C2)cn1,-0.61,0,12.6,0.00498,-0.394,-0.699,-4.32,3.52,4.25,6.41,5.91
OC(COCc1ccc(Cl)cc1)CN1CCC(c2ccn[nH]2)CC1 (configuration not stated),-3.72,20.2,-9.18,-2.48,7.27,-3.04,3.03,-5.57,5.42,26.6,-7.16
O=C1CCc2cc(-c3csc(CCN4CCCC4=O)n3)ccc2N1,-2.58,20.8,4.11,2.39,0.936,-4.98,5.41,22.8,15.5,19.5,-7.82
Cc1cccc(CCC(=O)N2CCOCC2c2c(C)n[nH]c2C)c1 (configuration not stated),-3.35,-5.48,-2.62,6.45,-3.33,-2.73,-2.84,9.04,-3.23,-7.5,-2.99
Cc1nc(C2CCCN2CCCS(=O)(=O)N(C)C)no1 (configuration not stated),-4.22,28.9,-4.98,-5.59,2.26,-0.383,13.4,10.9,-5.39,17.1,-9.28
CCN1C[C@@H]2[C@@H](OC)CCN(S(=O)(=O)c3ccccc3F)[C@@H]2C1,-2.71,5.33,11.3,0.304,-2.56,4.43,0.793,4.67,-1.06,3.85,-0.244
c1nc(COCC2CC2)c2n1CCCN(CC1CC1)C2,-8.2,-2.67,1.44,3.77,-2.12,-22.4,-0.513,-0.93,-1.04,0,0.35
CCn1ccnc1CN1CCN(CCOc2cccc(C#N)c2)CC1,-4.35,21.1,-6.98,-4.93,5.64,-0.383,11.9,4.93,8.33,19.5,-13
O=C1[C@@H]2CCN(Cc3ccoc3)C[C@@H]2OCCN1c1ccccc1,-5.21,10.7,13,1.36,-2.95,8.16,5.02,5.67,3.19,11.5,1.78
CCOC(=O)N1CCN(C(=O)CCn2ccc3c(OC)cccc32)CC1,-0.914,0,-4.91,2.66,-6.91,-10.7,15.8,35,2.13,-2.6,-1.25
COc1cc(CN(C)C(=O)Cc2c(C)nn(C)c2C)ccc1OC(F)F,3.46,-9.72,-6.03,-7.7,-5.15,3.09,20.2,55.5,5.26,10.3,0.343
Cc1cc(C)n(Cc2ccc(C(=O)NCCN3CCOCC3)cc2)n1,-1.98,4.17,-0.277,-1.95,6.32,-0.442,19.6,5.69,7.37,7.69,-6.36
Cc1cccc(CN2C(=O)CO[C@@H]3CN(Cc4nccn4C)C[C@H]32)c1,0.226,10.8,-0.86,-6.69,3.91,25.8,20.5,12.6,9.9,18.3,-3.16
O=C(NC[C@H]1OC[C@@H]2CCN(Cc3ccco3)C[C@@H]21)c1ccsc1,-1.93,8.22,-0.185,8.5,4.17,-9.58,11.2,-6.7,6.25,8.64,-1.63
Cc1ccc2c(c1)c(CNC(=O)C1CCN(C(C)C)CC1)nn2C,2.34,5.41,-3.84,-0.447,-0.579,-2.38,12.9,-16.3,4.76,14.6,-3.28
O=C(c1ccco1)N1CCOCC2(CCN(C3CCOCC3)C2)C1 (configuration not stated),-0.734,1.33,-1.65,3.4,-7.47,-2.29,7.95,2.53,0,5.13,-6.06
COCCc1noc(CN(C)C(=O)c2cccc(N3CCCC3=O)c2)n1,-2.59,-2.53,0.707,3.91,-1.23,-0.38,-0.246,-3.22,-0.493,-3.8,-1.74
